# The list shows a part of the results. Activity calls are given as the source filed them.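 How the source made its calls: active means mean protection from necroptosis of at least 50% over duplicate tests; inactive means mean protection below 50%.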
# Test: inhibitors of zVAD-triggered necroptosis in L929, confirmation, L929 cells, duplicate runs (AID 463117);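 further: 0% = cells with zVAD alone and 100% = vehicle cells without zVAD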
# Conditions: L929 zVAD-induced necroptosis rescue, ATP luminescence, 24 h; at 10 µM; hits give high values
structure (smiles),measurement,value
COC(=O)N1C(c2ccccc2)C1c1ccccc1 (stereo unspecified),activation (protection from necroptosis),91.7% (active)
